# FBW7 activator = FBW7 E3 ligase activators, primary screen, biochemical, AlphaScreen, human; AlphaScreen FBW7–phospho-cyclin E peptide binding, activator screen; normalized activity (activation), % at 26.1 µM; hit rate 0.13% among 650,000; in the data active means normalized activity above about 1.9%;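 further: purified mutant Fbw7 with reduced substrate affinity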
# MITF primary = MITF inhibitors, primary screen, biochemical, AlphaScreen, human; Microphthalmia-associated transcription factor (Homo sapiens), O75030; AlphaScreen MITF homodimerization, bead proximity signal; inhibition, % at 2.6 µM; hit rate 0.91% among 650,000; in the data active means inhibition above about 50%
# GPR151 ag = activators of human GPR151, primary screen, cell-based, PathHunter beta-arrestin, luminescence; G-protein coupled receptor 151 (Homo sapiens), Q8TDV0; PathHunter beta-arrestin GPR151 cells; activation, % at 11.2 µM; hit rate 1% among 650,000; AID 1508602, 2020; in the data active means activation above about 4.9%
# Target sequence (Q8TDV0 whole entry, looked up): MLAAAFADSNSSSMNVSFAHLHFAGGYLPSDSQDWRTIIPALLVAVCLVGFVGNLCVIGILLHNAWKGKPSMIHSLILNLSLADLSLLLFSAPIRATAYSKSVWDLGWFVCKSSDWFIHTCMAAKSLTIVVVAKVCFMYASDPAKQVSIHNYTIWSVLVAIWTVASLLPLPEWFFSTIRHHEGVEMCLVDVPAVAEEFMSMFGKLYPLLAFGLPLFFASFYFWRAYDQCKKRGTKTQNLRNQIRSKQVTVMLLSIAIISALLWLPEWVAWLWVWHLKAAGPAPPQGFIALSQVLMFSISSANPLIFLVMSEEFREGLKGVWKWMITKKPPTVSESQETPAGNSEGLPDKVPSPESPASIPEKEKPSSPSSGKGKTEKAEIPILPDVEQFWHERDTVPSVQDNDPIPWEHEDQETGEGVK
# TEAD-YAP block = TEAD-YAP interaction inhibition, primary screen, TEAD-YAP interaction inhibitor project, luminescence, HEK-TIYL cells | TEAD-Gal4/YAP UAS-luciferase luminescence | inhibition, % at 9.12 µM | hit rate 1.4% among 640,000 | AID 1259422, 2018; in the data active means inhibition above about 32%
# GPR151 confirm = GPR151 activators, triplicate retest, confirmation, cell-based, PathHunter beta-arrestin, luminescence. 6,700 tested, under 10 active. activation, % at 11.2 µM. AID 1508609, 2020. GPR151 PathHunter beta-arrestin cells, 90 min; % of EA-reagent control over plate median. shares compounds with GPR151 ag;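 active means mean percent activation across replicates above the confirmation screen cutoff of 4.91%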
# GPR119 ag = GPR119 activators in beta-arrestin cells, counter-screen for GPR151 activator project, cell-based, PathHunter beta-arrestin, luminescence, triplicate. activation, % at 11.2 µM. shares compounds with GPR151 ag. 90 min; 0 = compound-well median, 100 = enzyme-acceptor control. hit rate 0.3% among 6,700;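 active means mean percent activation in the counterscreen above 29.09%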;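 further: counterscreen on off-target GPR119 to flag nonselective hits from the GPR151 activator screen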
# Hits are given with their value; i = inactive; nt = not tested or not shown. A selection: hits, their analogues and other compounds. The true share with any hit is near 3.4%.
SMILES,FBW7 activator,MITF primary,GPR151 ag,TEAD-YAP block,GPR151 confirm,GPR119 ag
Clc1ccc(CN2CCC(N3CCCCC3)CC2)cc1,i,i,i,i,nt,nt
CCOc1cc(C2C3=C(CCCC3=O)OC3=C2C(=O)CCC3)cc(Br)c1O,i,i,i,i,nt,nt
COc1cc(/C=C2/C(=O)N(c3ccc(Br)cc3)N=C2C)cc(I)c1O,i,i,i,i,nt,nt
COCCn1c(SCC(=O)Nc2ccccc2)nnc1-c1c[nH]c2ccccc12,i,i,i,i,nt,nt
Cc1cc2nnc(SCC(=O)Nc3sc4c(c3C#N)CCC(C)C4)n2c2ccccc12 (centres undefined),i,i,5.3,i,i,i
COc1ccc(/C=C(/C#N)c2ccccc2F)cc1OC,i,i,i,i,nt,nt
CC1=C(C(=O)OCCc2ccccc2)C(c2ccc(C)s2)NC(=O)N1 (centres undefined),i,i,5.1,i,i,i
COC(=O)c1c(NC(=O)c2cc(-c3ccc(CC(C)C)cc3)nc3ccccc23)sc(C)c1-c1ccccc1,i,i,5.1,i,i,i
CCN(CCNC(=O)c1cc(C)nn1-c1ccccc1)c1ccccc1,i,i,7.9,i,i,i
CCN(CC)c1ccc2cc(C=O)c(=O)oc2c1,i,i,i,i,nt,nt
Cc1c(Br)c(C(F)(F)F)nn1CC(=O)Nc1cccc(O)c1,i,i,10.0,i,i,i
O=C(COc1ccc(C(=O)NCCc2ccccc2)cc1)Nc1ccccc1F,i,i,28,i,i,i
Cc1ccccc1Nc1cc(C(=O)O)c2ccccc2n1,i,i,i,i,nt,nt
CCn1c(SCC(=O)Nc2ccc(C(C)=O)cc2)nnc1-c1ccco1,i,i,i,i,nt,nt
CC(=O)c1cc(C)ccc1OC(=O)c1ccc([N+](=O)[O-])cc1,i,i,6.4,i,i,i
CCCNC(=O)C(=O)NCCc1ccc(OC)c(OC)c1,i,i,6.2,i,i,i
CCOC(=O)c1ccc(NC(=O)CN2C(=O)C3C4C=CC(C4)C3C2=O)cc1 (centres undefined),i,i,i,i,nt,nt
COc1cccc(CCNC(=O)C2CCN(CC(=O)Nc3ccc(F)cc3)CC2)c1,i,i,i,i,nt,nt
Cc1sc2ncn(CC(=O)Nc3nc4ccccc4s3)c(=O)c2c1S(=O)(=O)N1CCCCC1,i,i,i,i,nt,nt
COc1ccc(OC)c(C2C=C(c3ccc(Cl)cc3)Nc3ncnn32)c1 (centres undefined),i,i,i,i,nt,nt
CNCc1ccc(-c2ccc(Cl)cc2)o1,i,i,5.0,i,i,i
COCCC(=O)Nc1ccc2c(c1)CN(S(=O)(=O)N1CCCC1)CC2,i,i,7.5,i,i,i
CN(C)C(NC(=O)Cc1ccccc1)C(Cl)(Cl)Cl (centres undefined),i,i,6.0,i,i,i
CCOc1ccc(C2Nc3ccccc3C(=O)N2c2ccc(CC)cc2)cc1 (centres undefined),i,i,i,i,nt,nt
COc1cc(C#N)c(NC(=S)N2CCCC2)cc1OC,i,i,5.4,i,i,i
SMILES,FBW7 activator,MITF primary,GPR151 ag,TEAD-YAP block,GPR151 confirm,GPR119 ag
CC(C)C(NC(=O)C1CCCCC1)C(=O)Nc1ccncc1 (centres undefined),i,i,5.6,i,i,i
CN1C(=O)NC(=O)/C(=C\c2cc(Cl)c(OCc3ccccc3)c(Cl)c2)C1=O,i,i,i,i,nt,nt
COc1ccc(OC)c(NC(=O)COc2ccc(Br)cc2C(C)(C)C)c1,i,i,5.9,i,i,i
O=c1nc(SCc2c(F)cccc2Cl)c2c(n1CCCO)CCCC2,i,i,5.1,i,i,i
CC1=C(C(=O)Nc2c(F)cccc2F)C(c2ccc(N(C)C)cc2)C2=C(CC(C)(C)CC2=O)N1 (centres undefined),i,i,i,i,nt,nt
CC(C)c1ccc(OCC(=O)NCCCS(=O)(=O)N2CCc3ccccc3C2)cc1,i,i,8.2,i,i,i
Fc1ccc(N2CN(Cc3ccco3)CNC2=S)cc1,i,i,i,i,nt,nt
O=C(NCc1ccccc1)c1ccc2nc(N3CCc4ccccc4C3)sc2c1,i,i,5.6,i,i,i
N#CCC(=O)NCCOc1ccccc1,i,i,8.6,i,i,i
C=CCn1c(CCNC(=O)C(C)C)nc2ccccc21,i,i,7.0,i,i,i
CC[n+]1ccc(/C=C2\C=CC=CN2C)cc1,i,i,i,i,nt,nt
COc1ccc(NC(=O)c2sc(=S)[nH]c2N)cc1,i,i,5.0,i,i,i
Cc1cccc(COc2ccc(/C=C3/SC(=O)NC3=O)cc2)c1,i,i,i,i,nt,nt
Cc1c(N=Cc2ccccc2)cc([N+](=O)[O-])cc1[N+](=O)[O-],i,i,5.3,i,i,i
COc1ccc(C(=O)c2sc3nc4c(cc3c2N)C(=O)CCC4)cc1,i,i,i,i,nt,nt
c1ccc(CNc2nc(-c3ccc(N4CCOCC4)nc3)nc3c2ncn3-c2ccccc2)cc1,i,i,5.5,i,i,i
CCN1CCC(Oc2ccc(-c3ccc(C#N)cc3)cc2)CC1,i,i,i,i,nt,nt
CCCCCN1C(=O)C(=O)c2ccccc21,i,i,i,i,nt,nt
Cc1ccc(-n2c(-c3ccco3)n[nH]c2=S)cc1C,i,i,i,i,nt,nt
Cc1csc(NC(=O)CN2CCC(n3cnc4cccnc43)CC2)n1,i,i,i,i,nt,nt
NC(C(=O)N1CCC(Nc2ccc3cnccc3c2)CC1)c1ccc(-c2ccccc2)cc1 (centres undefined),i,i,i,i,nt,nt
c1ccc(SCc2nnc3n2CCCCC3)cc1,i,i,5.0,i,i,i
O=C(NCCc1c[nH]c2ccccc12)C12CC3CC(CC(O)(C3)C1)C2,i,i,7.6,i,i,i
COc1cc(/C=C2\NC(=S)NC2=O)cc([N+](=O)[O-])c1O,i,i,i,i,nt,nt
O=C(NCCN1CCOCC1)c1ccc2c(c1)ncn2-c1ccc(F)cc1F,i,i,5.4,i,i,i
Cc1nc2sc3c(c2c(=O)o1)CCCCC3,i,i,i,i,nt,nt
CCOc1ccc(C)cc1S(=O)(=O)NCC(c1cccn1C)N1CCCC1 (centres undefined),i,i,5.2,i,i,i
CCC(C)NCCOCCOc1ccc(Cl)cc1Br (centres undefined),i,i,i,i,nt,nt

# Screening data as filed in PubChem BioAssay.
